Bioassay records deposited in PubChem by National Center for Advancing Translational Sciences (NCATS).
Pf Dd2 growth – Plasmodium falciparum Dd2 growth inhibition; P. falciparum Dd2 growth, SYBR Green, 72 h; Potency, µM (highest dose often 28.9 µM), most hits filed as inhibitors; actives 4.3% (n = 120,000); AID 1347417; active = well fitted inhibition curve with a large enough effect; also: nearly all actives have a fitted effect of over 65% in size
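Infected erythrocytes (Dd2, 0.3% parasitemia, 2.5% hematocrit final) are added to compound in RPMI-1640/Albumax II medium, grown 72 h at 37C in low oxygen, then lysed with saponin/Triton-X containing SYBR Green and read by fluorescence.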
Large screens that a line does not name were inactive. The sample as a whole holds a higher share of hits than the screen did.

CN(C)c1nc2c(c(=O)[nH]1)CCN(Cc1ccc(F)cc1Cl)CC2	Pf Dd2 growth 1µM
COc1ccc(-c2nn(-c3ccccc3C)cc2CN2C[C@@H](C)O[C@@H](C)C2)cc1F	Pf Dd2 growth 10µM
O=C(COc1ccccc1)N1CCC2(CC1)CN(c1ncccn1)CC2CO (stereo not drawn)	none
CC(C)C(=O)N1CCc2c(n(Cc3ccccc3)n(-c3ccccc3)c2=O)C1	none
CCS(=O)(=O)N1CCC(N2C(=O)[C@H](OCCOC)[C@@H]2c2ccncc2)CC1	none
COCCNC(=O)[C@@H]1C[C@@H](O)CN1C1CCN(C(=O)c2ccc3ncccc3c2)CC1	none
CC(=O)Nc1ccc(CN2CCc3nc(C(C)C)nc(-c4ccc(Cl)cc4)c3CC2)cc1	Pf Dd2 growth 1.12µM
O=C(NCCc1ccc(Cl)cc1)C1CCc2nnc(C3CCN([S+](=O)([O-])c4ccccc4)CC3)n21 (stereo not drawn)	none
CC(C)c1cc(C(=O)N2CC[C@@](O)(C3CCOCC3)[C@H](C)C2)cs1	none
CC#CC(=O)N1CCCCC1C(=O)Nc1ccc(-n2nc(C)cc2C)cc1 (stereo not drawn)	none
Cc1cc(C)cc(-n2c(SCC(=O)Nc3nnc(C)s3)nc3c([nH]c4ccccc43)c2=O)c1	none
COc1ccc(CN2C[C@H]3CN(C(=O)NCc4ccccc4)CCN3C2=O)cc1	none
Cc1ccc(N2CC(c3noc(-c4nccc5ccccc45)n3)CC2=O)cc1 (stereo not drawn)	none
Cc1ccc(-n2nc(C)c([C@@H]3C=C[C@@H](NC(=O)NC4CCCCC4)C3)c2C)cc1Cl	none
Cc1noc(-c2cn(C3CCN(C(=O)c4ccc(C)s4)CC3)nn2)n1	none
Cn1cc(CN2CCCC23CCN(c2ccc(C(F)(F)F)cn2)CC3)cc1C#N	Pf Dd2 growth 5µM
COc1cccc(CN2CC[C@@H](CO)N(C)c3cccnc3C2)c1	none
COc1ccc(C(=O)NC2CCN(c3cc(-c4ccc(Cl)cc4)[nH]n3)C2)cc1F (stereo not drawn)	none
Cc1ccsc1CN(C)Cc1c(C)n(C)n(-c2ccccc2)c1=O	none
CC1(c2ccccc2)N(Cc2ccccc2C#N)C(=O)OC12CCN(C(=O)Cc1ccc(O)cc1)CC2 (stereo not drawn)	none
CCCSC1=NC2(CCN(C(=O)NC3CCCCC3)CC2)N=C1c1ccccc1	none
CNC(=O)[C@H]1C[C@H](Oc2cccnc2)CN1S(=O)(=O)c1ccc(F)cc1	none
CCN(CC)c1cc(C)c2cc(NC(=O)c3ccc(OC)c(OC)c3)ccc2n1	none
Cc1ccc(CN2C[C@@H]3C[C@H]2C(=O)N(CC2CC2)c2ccccc2O3)cc1	Pf Dd2 growth 10µM
Cc1cccc(NC(=O)c2ccc(Cn3nc(N4CCN(c5ccccc5)CC4)ccc3=O)o2)c1C	Pf Dd2 growth 11µM
C[S+](=O)([O-])N1Cc2ccccc2CC2(CCN(Cc3ccccn3)CC2)C1	none
COCC(=O)Nc1ccc([C@H]2OCC(=O)N(Cc3ccccc3)[C@@H]2CO)cc1	none
O=C(c1ccc(F)cc1)n1nc(-c2ccccc2)nc1NCc1ccc(F)cc1	none
COCCNC(=O)C(NC(=O)c1ccccc1C)C1CCN(C(=O)c2ccccc2F)CC1 (stereo not drawn)	none
COc1ccc(-c2ccc3nc(-c4ccccc4)oc3c2)c(OC)c1OC	none
Cc1cccc(C)c1NC(=O)Cn1c(=O)n(CC2CCC(C(=O)NCCc3ccccc3)CC2)c(=O)c2ccccc21 (stereo not drawn)	none
CC1=C[C@@H](CN2CCC(O)CC2)[C@H](C(C)C)C[C@H]1Cc1nnc(C)o1	none
COc1ccc2c(c1)c(=O)c(S(=O)(=O)c1ccccc1)cn2CC(=O)Nc1ccc2c(c1)OCO2	none
O=C(c1ccc(Cl)cc1Cl)N1CCN(c2cc(-c3ccccc3)[nH]n2)CC1	none
O=C(NCCn1nc(-c2ccccc2)ccc1=O)C1NCCc2[nH]cnc21 (stereo not drawn)	none
Cc1cccc(NC(=O)CN2C(=O)NC3(CCS(=O)(=O)CC3)C2=O)c1	none
O=C(N1CCOCC1)N1CCn2c(nnc2C2CCNCC2)C1	none
O=C(c1cccc2[nH]ccc12)N1CCC(n2cc(-c3nc(-c4ccccc4)no3)nn2)CC1	none
CNC(=O)[C@@H]1C[C@@H](O)CN1C1CCN(C(=O)C2CCCCC2)CC1	none
CN(C)C(=O)c1cc2c(s1)CCC(C(=O)N1CCN(c3ccccn3)CC1)C2 (stereo not drawn)	none
O=C(NCc1ccco1)c1ccc(Cn2c(SCc3ccc(F)cc3)nc3cccnc32)cc1	none
c1cnc2nc(-c3c[nH]c4ccccc34)[nH]c2c1	none
CCN1CCN(C(=O)c2cc(-c3ccccc3)cn2C)CC1	none
CCOc1ccccc1CNC(=O)c1cccn1-c1nnc(N2CCCCC2)s1	none
COCCN1CCC(N2CCN(C(=O)c3ccccc3Br)CC2)C1=O (stereo not drawn)	none
O=C(C1CC1)N1C[C@@H]2OCC(=O)N(Cc3ccc(F)cc3)[C@@H]2C1	none
Cc1ccc(S(=O)(=O)N2CCC3(CC2)SCC(=O)N3Cc2ccco2)cc1	none
O=[S+]1([O-])NCC2(CCN(Cc3ccccc3C(F)(F)F)CC2)Nc2ccccc21	Pf Dd2 growth 13µM
CC(C)c1ccc(NC(=O)N[C@H]2CO[C@H]3[C@@H]2OC[C@H]3O)cc1	none
CN1C(=O)[C@H]2CN(Cc3cccc(C#N)c3)C[C@H]2C1=O	none
COCC(=O)N[C@H]1C[C@H]2C(=O)NC[C@@H](CCC(=O)N3CCN(c4ccccn4)CC3)N2C1	none
COc1ccccc1OCCNC(=O)C1CCc2ncc(-c3ccc(F)cc3)n2C1 (stereo not drawn)	none
Cc1cc2cc(-c3c(C)noc3C)nc(NC3CC3)c2o1	none
CN(C)Cc1cc(CC2(NCc3ccc(N(C)C)cc3)COC2)no1	none
COc1ccc(-c2nc(CC3CCNC3)no2)cc1 (stereo not drawn)	none
C#CCNC(=O)C1CN(c2ccc(F)cc2)C(=O)N1 (stereo not drawn)	none
CCNC(=O)N1CCCC1C(=O)Nc1ccccc1-c1ccc(OC)cc1 (stereo not drawn)	none
CCOc1ccc(S(=O)(=O)c2cn(C)c3ccccc3c2=O)cc1	none
Cc1nn(C(=O)CCCC(=O)N2CCC(Cc3nncn3C(C)C)CC2)c2ccccc12	none
OC1(c2csc(CN3CCc4ccccc4C3)n2)CCN(C2CCC2)CC1	Pf Dd2 growth 10µM
COc1ccc(C(=O)NC2CCN(c3cc(C(F)(F)F)ncn3)CC2)c(C)c1	none
Cc1nnsc1C(=O)N[C@H]1CCN2C(=O)N(c3ccc(C(C)C)cc3)C(=O)[C@@H]2C1	none
CC1CCCCN1CCCNC(=O)c1ccc2c(c1)sc1nc(-c3ccc(F)cc3)cn12 (stereo not drawn)	Pf Dd2 growth 1.4µM
O=C(COc1ccc(-c2nnc3n2CCCC3)cc1)Nc1ccccc1	Pf Dd2 growth 7.94µM
O=C1c2[nH]nc(-c3ccccc3O)c2C(c2cccc(OCc3ccccc3)c2)N1CCCO (stereo not drawn)	Pf Dd2 growth 11.2µM
O=C(Cc1cccc(Cl)c1)N1CCC2(CC1)COc1ccccc1[S+](=O)([O-])N2	none
COc1ccc(NC(=O)c2sc3nc4c(cc3c2N)CCCCCC4)cc1OC	none
Cc1ccc(-c2nn(-c3cccc(F)c3)cc2CN(C)CCO)o1	Pf Dd2 growth 7.9µM
COc1ccc(-n2nc3c(N4CCCC(C(=O)NCc5cccc(F)c5)C4)nnc(C)c3c2C)cc1 (stereo not drawn)	Pf Dd2 growth 11µM
CC1=C[C@@H](CNS(=O)(=O)c2ccccc2)[C@H](C(C)C)C[C@H]1CC(=O)NCCN(C)C	none
CC(C)(C)CC(=O)Nc1nc2c(s1)C[C@@H]1[C@](C)(CO)[C@H](O)CC[C@@]1(C)[C@@H]2CC(=O)Nc1ccccc1	Pf Dd2 growth 11µM
CNc1ccc(-c2nc(-c3ccccn3)no2)cc1[N+](=O)[O-]	none
Cc1ccc(Cc2nc3ccccc3nc2SCC(=O)N2CCN(c3ccc(F)cc3)CC2)cc1	none
CCOC(=O)c1nc(Nc2ccc(OC)cc2)c2ccccc2n1	none
